A number with no mark means an inactive call. The rule behind the calls is not given here.

Pantothenate synthetase (Mycobacterium tuberculosis (strain ATCC 25618 / H37Rv)), sequence (P9WIL5 whole entry, looked up): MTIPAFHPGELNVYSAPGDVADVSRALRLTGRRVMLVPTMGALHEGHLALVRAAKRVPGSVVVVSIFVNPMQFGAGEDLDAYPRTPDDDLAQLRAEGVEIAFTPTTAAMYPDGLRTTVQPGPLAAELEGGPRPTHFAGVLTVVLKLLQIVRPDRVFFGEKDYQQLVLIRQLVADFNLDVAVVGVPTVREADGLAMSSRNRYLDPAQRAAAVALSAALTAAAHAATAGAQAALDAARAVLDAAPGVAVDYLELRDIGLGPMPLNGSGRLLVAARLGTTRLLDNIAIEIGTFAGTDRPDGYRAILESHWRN

The assay addresses Pantothenate synthetase (Mycobacterium tuberculosis (strain ATCC 25618 / H37Rv)) (UniProt P9WIL5). As to the kind of experiment: Coupled enzyme confirmation of inhibitors against recombinant Mtb PanC (AID 375).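 Note: 0% = full reaction with vehicle and 100% = no enzyme background.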 The following applies: coupled enzyme assay; at 10 µM, active compounds read high.
As for `c1ccc(CNc2ccc3c(c2)ncn3C2CCCCC2)nc1`, the inhibition (as a rule, the relative decrease from the control value, in per cent) was 0%. `CCN(CC)S(=O)(=O)c1ccc(S(=O)(=O)N(Cc2ccccn2)Cc2ccco2)cc1`: the inhibition is 11%. `Nc1nc2c(ncn2COCCO)c(=O)[nH]1`: the inhibition is 0%.

As for `CCc1cc2c(CN3CCN(CCO)CC3)cc(=O)oc2cc1O`, the inhibition is 0%. With `CCc1ccc(C=NC23CN4CN(CN(C4)C2)C3)s1` the figure was 0%. With `CCN(CCCc1ccccc1)CCCc1ccccc1`, the inhibition was 0%.

On to `Cc1nc(NCc2ccco2)c2oc3ccccc3c2n1`, for which the inhibition was 4%. With `CC(C)(C)NC(=O)CSc1nnc(-c2ccccn2)n1-c1ccccc1` the figure was 0%. With `Cn1cccc1-c1nc2ccc(NC(=O)c3ccco3)cc2[nH]1` the figure was 6%.

Turning to `Cc1ccc(Cn2nnc3c(=O)[nH]c(C4CCN(C(=O)c5cccs5)CC4)nc32)cc1`, the inhibition was 0%.

For the compound `CSC1=C(C#N)C(c2ccc(Cl)cc2)C2=C(CC(C)(C)CC2=O)N1` (stereo not given), the inhibition is 2%. With `CC(C)OC(=O)CSc1nnc(-c2ccco2)n1N` the figure was 0%. With `COC(=O)c1c(N)n(-c2cc(OC)cc(OC)c2)c2nc3ccccc3nc12` the figure was 1%; with `COc1cccc(-c2nc(CS(=O)(=O)CC(=O)N3CCc4ccccc4C3)c(C)o2)c1`, 4%; with `O=C(Nc1ccc(CN2CCCCC2)cc1)c1ccc2c(c1)OCO2`, 3%. The value for `COc1cccc(NS(=O)(=O)c2cc(C)sc2C)c1` was 0%. Turning to `COc1ccc(S(=O)(=O)Cc2ccc(C(=O)NCCc3ccc(S(N)(=O)=O)cc3)o2)cc1`, the inhibition is 0%. The value for `O=C(CSc1ncccn1)c1ccccc1Br` was 7%; that for `CN(C)C(=O)CSc1nnc([C@H](Cc2c[nH]c3ccccc23)NC(=O)OC(C)(C)C)o1` was 13%. With `O=C(O)c1ccc2noc(-c3ccccc3)c2c1` the figure was 0%; with `CCN1CCN(c2ncnc3c2oc2nc(C)c4c(c23)CC(C)(C)OC4)CC1`, 0%; with `Cc1nc(SCC#N)c2c(C)c(C)sc2n1`, 0%.

As for `Cn1c(=O)c2c(nc(Oc3ccc4c(c3)OCO4)n2Cc2ccc(F)cc2)n(C)c1=O`, the inhibition was 0%. With `CCCCC(c1nnnn1C1CCCC1)N1CCN(C2CCCCC2)CC1` (stereo not given) the figure was 1%; with `CCOC(=O)Cn1nnnc1CN(Cc1ccc(OC)cc1)Cc1cc2cc(C)cc(C)c2[nH]c1=O`, 3%.

Turning to `O=C(NCc1ccco1)c1ccc2c(=O)n(CC3CCCO3)c(=S)[nH]c2c1` (stereo not given), the inhibition was 3%. The value for `Cc1ccc(-c2nnnn2CS(=O)(=O)c2ccccc2)cc1` was 0%; that for `COc1ccc(Br)cc1CNC(=O)C1CCCN(S(C)(=O)=O)C1` (stereo not given) was 6%. With `O=C(NCC1CCCO1)c1cccc(N2C(=O)C3C4C=CC(C4)C3C2=O)c1` (stereo not given) the figure was 11%; with `COc1nc(Oc2ccc(=O)n(C)n2)nc(N(C)C)n1`, 4%; with `COc1ccc(C2C3=C(CC(C)(C)CC3=O)Oc3ncn4nc(-c5cccnc5)nc4c32)cc1` (stereo not given), 0%. With `Cc1ccc(CCNC(=O)C2CCCN(S(=O)(=O)c3cnc[nH]3)C2)cc1` (stereo not given), the inhibition was 2%. The value for `COCCn1c(C)cc(C(=O)COC(=O)c2n[nH]c3ccccc23)c1C` was 1%. Take `Cc1cc(NC(=O)Cc2c(F)cccc2Cl)no1`: the inhibition is 10%. The value for `CCOC(=O)c1c(C)[nH]c(C=Nc2ccccc2)c1O` was 0%; that for `CCOC(=O)/C(C#N)=C1\Nc2ccccc2N=C1N(CC(C)C)CC(C)C` was 6%. `O=c1c2ccccc2nnn1CSc1nc2cc(Cl)ccc2c(=O)n1Cc1ccco1`: the inhibition was 7%. With `COc1ccccc1-c1nc(C#N)c(N2CCN(c3ccccc3)CC2)o1` the figure was 0%; with `CCN1C(=C2C(=O)c3ccccc3C2=O)C=Cc2ccccc21`, 0%. With `CC(=O)OCC(=O)[C@@]1(O)CC[C@H]2[C@@H]3CCC4=CC(=O)CC[C@]4(C)[C@H]3[C@@H](O)C[C@@]21C` the figure was 5%.

The values are drawn from PubChem BioAssay.
